Hits are enriched below; roughly 3.5% of the tested compounds scored in any of these assays.
FBW7 activator = activators of human E3 ligase FBW7; normalized activity (activation), % at 26.1 µM; 0.13% of 650,000 active; AlphaScreen FBW7–phospho-cyclin E peptide binding, activator screen; in the data active = normalized activity above about 1.9%;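 note: purified mutant Fbw7 with reduced substrate affinity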
TEAD-YAP inh = TEAD-YAP interaction inhibition | HEK-TIYL cells, TEAD-Gal4/YAP UAS-luciferase luminescence | inhibition, % at 9.12 µM | 1.4% of 640,000 active | AID 1259422; in the data active = inhibition above about 32%;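 note: 0% = median of test compound wells and 100% = reference inhibitor wells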
MITF inh = blocks human microphthalmia-associated transcription factor. O75030. AlphaScreen MITF homodimerization, bead proximity signal. inhibition, % at 2.6 µM. 0.91% of 650,000 active; in the data active = inhibition above about 50%;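 note: 0% = vehicle wells with protein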
GPR151 activ = activates the human receptor GPR151; 1% of 650,000 active; AID 1508602; Q8TDV0; activation, % at 11.2 µM; PathHunter beta-arrestin GPR151 cells, luminescence; in the data active = activation above about 4.9%;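 note: 0% = median of compound wells and 100% = cells with positive control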
Target sequence (Q8TDV0 whole entry, looked up): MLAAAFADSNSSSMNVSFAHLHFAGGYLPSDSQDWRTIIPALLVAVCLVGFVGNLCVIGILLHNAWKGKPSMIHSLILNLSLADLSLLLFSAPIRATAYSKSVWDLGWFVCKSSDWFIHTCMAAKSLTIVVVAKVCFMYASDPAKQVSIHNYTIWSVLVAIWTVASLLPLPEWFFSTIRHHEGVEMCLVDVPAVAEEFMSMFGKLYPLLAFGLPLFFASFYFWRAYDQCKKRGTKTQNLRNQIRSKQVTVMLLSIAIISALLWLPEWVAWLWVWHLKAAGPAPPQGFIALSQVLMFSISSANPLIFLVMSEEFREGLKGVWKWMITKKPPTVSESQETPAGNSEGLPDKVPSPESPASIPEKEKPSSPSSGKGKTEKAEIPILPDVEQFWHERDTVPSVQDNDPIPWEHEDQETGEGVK
MITF confirm = human MITF inhibition, confirmation | shares compounds with MITF inh | AlphaScreen MITF homodimerization, biotin/His-MITF beads | inhibition, % at 2.6 µM | 16% of 4,700 active;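 active = inhibition above a cutoff derived from the DMSO control wells, cut at about 28% in these data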;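 note: 0% = MITF dimer wells with DMSO only; inhibitors lower the bead chemiluminescence by keeping MITF from dimerizing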
AS interf ctr = optically interferes with AlphaScreen signal. inhibition, % at 2.6 µM. shares compounds with MITF inh. LysRS AlphaScreen counterscreen, signal interference, triplicate. 7.6% of 4,700 active;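 active = inhibition above a cutoff derived from the DMSO control wells, cut at about 30% in these data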
* = called active by the depositor.

For O=C(Cn1c(=O)oc2ccccc21)N1CCC(Cn2cnc3ccccc32)CC1 the results were FBW7 activator 0, TEAD-YAP inh 4, MITF inh 53*, GPR151 activ 1, MITF confirm 11 and AS interf ctr 14.
CCSCCOC(=O)C1=C(C)NC2=C(C(=O)C(C(=O)OC)C(C)C2)C1c1ccccc1 (centres undefined) was read as FBW7 activator 0, TEAD-YAP inh -2, MITF inh -7 and GPR151 activ -1.
For CCOC(=O)CN(C)Cc1ccccc1Br the results were FBW7 activator 0, TEAD-YAP inh 12, MITF inh 59*, GPR151 activ -1, MITF confirm -16 and AS interf ctr -4.
Screening CCNC(=S)N1CCC(C(=O)c2ccc(OC)cc2)CC1 returned FBW7 activator 0, TEAD-YAP inh 0, MITF inh 17 and GPR151 activ -1.
`CCOC(=O)c1cnc2ccc(OCC)cc2c1Nc1ccc(OC)cc1` gave FBW7 activator 0, TEAD-YAP inh -8, MITF inh 7 and GPR151 activ 0.
Screening CCN1CCN(CC(=O)n2c(C)c(C)c3ccccc32)CC1 returned FBW7 activator 0, TEAD-YAP inh -1, MITF inh 74*, GPR151 activ -1, MITF confirm -2 and AS interf ctr -4.
`Cc1ccc(C)c2c1CC(C)(C)NC2=S` gave FBW7 activator 0, TEAD-YAP inh 0, MITF inh 70*, GPR151 activ -1, MITF confirm 8 and AS interf ctr 15.
For COc1cc(C)ccc1OCCCCN1CCNCC1 the results were FBW7 activator 0, TEAD-YAP inh 2, MITF inh 63*, GPR151 activ 0, MITF confirm 6 and AS interf ctr 0.
Screening O=C(c1cccnc1)N1CCN(Cc2cccc(Cl)c2)CC1 returned FBW7 activator 0, TEAD-YAP inh -3, MITF inh 65*, GPR151 activ 2, MITF confirm -6 and AS interf ctr 9.
CN1CCCN(Cc2c(F)cccc2F)CC1 was read as FBW7 activator 1, TEAD-YAP inh 0, MITF inh 78*, GPR151 activ 0, MITF confirm -9 and AS interf ctr -7.
`C=CCNC(=O)CN1CCC(Cn2cnc3cc(C)c(C)cc32)CC1` gave FBW7 activator 0, TEAD-YAP inh 13, MITF inh 54*, GPR151 activ 0, MITF confirm 18 and AS interf ctr 15.
CCN1CCN(CC(=O)Nc2ccc(N3CCCCC3)cc2)CC1 was read as FBW7 activator 0, TEAD-YAP inh -1, MITF inh 81*, GPR151 activ 1, MITF confirm -8 and AS interf ctr -3.
For Cc1ccc2c(CNCc3ccco3)c(C(=O)O)[nH]c2c1 the results were FBW7 activator 0, TEAD-YAP inh 9, MITF inh 7 and GPR151 activ 2.
For O=C(c1ccc(Sc2ccc(Br)cc2)c([N+](=O)[O-])c1)N1CCCCCC1 the results were FBW7 activator 0, TEAD-YAP inh 10, MITF inh 11 and GPR151 activ -1.
COc1ccccc1-c1nnc(SCC(=O)N2CCc3ccccc32)o1 was read as FBW7 activator 0, TEAD-YAP inh 6, MITF inh 62*, GPR151 activ 2, MITF confirm 9 and AS interf ctr -9.
`CN1CCN(CCS(=O)(=O)OCC(F)(F)F)CC1` gave FBW7 activator 0, TEAD-YAP inh 4, MITF inh 84*, GPR151 activ 1, MITF confirm 10 and AS interf ctr 14.
O=C(c1ccccc1)N1CCN(C(=O)c2cc3c(s2)CCCCC3)CC1 was read as FBW7 activator 0, TEAD-YAP inh 2, MITF inh 8 and GPR151 activ -1.
CC(C)OCCCNC(=O)c1ccc2c(c1)NC(=O)c1ccccc1N2 was read as FBW7 activator 0, TEAD-YAP inh -8, MITF inh 6 and GPR151 activ 1.

Screens: PubChem, The Scripps Research Institute Molecular Screening Center
